# Inconclusive results are not listed. Where a call stands in place of a potency, no number is given. More than one record can exist for a structure, and the calls need not agree. The source made the active and inactive calls. Unless noted, calls follow the shape of the full dose curve.
# Tests used:
# [1] = qHTS assay to identify small molecule agonists of the sonic hedgehog signaling (Shh) pathway (AID 1259368);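 also: NIH/3T3-derived 3T3Gli1-Luc cells carrying a stable Gli1-driven firefly luciferase reporter; series mostly up to about 92 µM; nearly all actives have a fitted effect of over 15% in size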
# Summary of the method: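 Cells of a mouse NIH/3T3 clone stably expressing luciferase under the Gli1 transcriptional response element are exposed to test chemicals for 24 hr at 37 C. Pathway activation is detected as a rise in luminescence.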
# [2] = qHTS assay to identify small molecule antagonists of the sonic hedgehog signaling (Shh) pathway (AID 1259369); also: nearly all actives have a fitted effect of over 45% in size; also: potency is read from the fitted curve at half-maximal effect
# Summary of the method: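 Cells are plated and held 4hr at 37 C, compounds (DMSO) are pinned in, conditioned medium is added to stimulate the pathway, and after 24hr luciferase reagent is added for 30min before luminescence is read.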
# [3] = biological target: Estrogen receptor beta (Homo sapiens) (UniProt Q92731); assay: qHTS assay to identify small molecule agonists of the estrogen receptor beta (ER-beta) signaling pathway (AID 1259377; active = well fitted activation curve with a large enough effect in the signal ratio in the repeat runs, not every such curve was filed as active; the % refers to the signal ratio)
# Summary of the method: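 Screening used GripTite ER-beta-UAS-bla cells held in 2% charcoal-stripped FBS medium. After overnight (16 hr) compound incubation at 37C, beta-lactamase activity was detected with a FRET substrate by fluorescence.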
# [4] = biological target: Estrogen receptor beta (Homo sapiens) (UniProt Q92731); assay: qHTS assay to identify small molecule antagonists of the estrogen receptor beta (ER-beta) signaling pathway (AID 1259378; active = well fitted inhibition curve with a large enough effect in the signal ratio in the repeat runs, not every such curve was filed as active; the % refers to the signal ratio)
# Summary of the method: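 Antagonist mode: compounds added to beta-lactamase reporter HEK293T ER-beta-UAS cells stimulated with E2 (1nM final), 16 hr at 37C. LiveBLAzer B/G FRET substrate, 2 hours room temperature, fluorescence read-out.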
# [5] = qHTS assay to identify small molecule agonists of the androgen receptor (AR) signaling pathway in the presence of an antagonist - cell viability counter screen (AID 1259379; active = well fitted curve in the direction sought with a large enough effect in the repeat runs; an effect the other way counts as inactive or inconclusive;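 also: MDA-kb2 human breast cancer cells carrying an MMTV luciferase reporter; series mostly up to about 92 µM; nearly all actives have a fitted effect of over 25% in size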)
# Summary of the method: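 Cytotoxicity is assessed by CellTiter-Fluor in MDA-kb2 cells carrying an MMTV-driven luciferase reporter. Cells receive 3.0uM nilutamide plus compounds at 15 concentrations and incubate 16 hr at 37C without CO2 before fluorescence reading.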
# [6] = qHTS assay to identify small molecule agonists of the estrogen receptor beta (ER-beta) signaling pathway - cell viability counter screen (AID 1259380; active = well fitted curve in the direction sought with a large enough effect in the repeat runs; an effect the other way counts as inactive or inconclusive; also: nearly all actives have a fitted effect of over 30% in size)
# Summary of the method: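 Cytotoxicity is measured in parallel with the reporter screen: after 16 hr compound exposure at 37C and a 2 hr LiveBLAzer step, CellTiter-Glo is added to the same ER-beta-UAS-bla HEK293T wells and luminescence read after 30 min.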
# [7] = qHTS assay to identify small molecule antagonists of the estrogen receptor beta (ER-beta) signaling pathway - cell viability counter screen (AID 1259382; active = well fitted curve in the direction sought with a large enough effect in the repeat runs; an effect the other way counts as inactive or inconclusive;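 also: HEK293T cells carrying ER-beta-UAS-bla reporter stimulated with estradiol; series mostly up to about 92 µM; nearly all actives have a fitted effect of over 55% in size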)
# Summary of the method: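 Cytotoxicity counter screen multiplexed with the beta-lactamase antagonist assay: GripTite HEK293T ER-beta-bla cells were treated 16 hr with test chemicals in the presence of 1nM 17-beta-estradiol, and viability was measured by CellTiter-Glo.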
# [8] = biological target: Estrogen receptor (Homo sapiens) (UniProt P03372); assay: qHTS assay to identify small molecule agonists of the estrogen receptor alpha (ER-alpha) signaling pathway in the presence of an antagonist (AID 1259383); also: top concentration of the series differs between compounds; nearly all actives have a fitted effect of over 15% in size
# Summary of the method: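 Agonist-mode confirmation in the presence of the ER antagonist ICI-182,780 at 10.0nM final. Breast-derived VM7Luc4E2 reporter cells were exposed to compounds for 22hr, and ERE-driven luciferase was quantified by luminescence.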
# [9] = qHTS assay to identify small molecule agonists or antagonists of the thyroid stimulating hormone receptor (TSHR) signaling pathway - wild type cell line counter screen (AID 1259384)
# Summary of the method: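 Counter screen in untransfected Hek293: compounds (15-point titration, triplicate) plus phosphodiesterase inhibitor Ro20-1724 added after 18 h plating; 30 min RT. Intracellular cAMP via competitive d2/cryptate immunoassay, 1 h incubation.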
# [10] = biological target: Thyrotropin receptor (Homo sapiens) (UniProt P16473); assay: qHTS assay to identify small molecule antagonists of the thyroid stimulating hormone receptor (TSHR) signaling pathway (AID 1259385); also: nearly all actives have a fitted effect of over 20% in size
# Summary of the method: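 Antagonist mode: compound-treated TSHR-expressing HEK293 cells were stimulated with 1.5 ng/mL TSH (final) in presence of Ro20-1724 for 30 min at RT. HTRF cAMP detection after 1 h; each compound tested at 15 concentrations, triplicate.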
# [11] = qHTS assay to identify small molecule agonists of the estrogen receptor alpha (ER-alpha) signaling pathway in the presence of an antagonist - cell viability counter screen (AID 1259386; active = well fitted curve in the direction sought with a large enough effect in the repeat runs; an effect the other way counts as inactive or inconclusive;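 also: series mostly up to about 92 µM; cells exposed to compounds for 22 h at 37 °C before the viability read; nearly all actives have a fitted effect of over 30% in size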)
# Summary of the method: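 Cytotoxicity was measured in parallel with the ERE-luciferase agonist screen, in the same wells. The cells were VM7Luc4E2, which endogenously express ER-alpha, and treatment was with compounds plus 10.0nM ICI-182,780 for 22hr.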
# [12] = biological target: Progesterone receptor (Homo sapiens) (UniProt P06401); assay: qHTS assay to identify small molecule agonists of the progesterone receptor (PR) signaling pathway (AID 1346784); also: nearly all actives have a fitted effect of over 30% in size
# Summary of the method: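 Seed PR-UAS-bla HEK 293T cells (2% charcoal-stripped FBS), incubate 6 hr at 37C; add compounds in DMSO, 16 hr at 37C; add LiveBLAzer B/G substrate, 2 hr RT; read fluorescence intensity.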
# [13] = biological target: Progesterone receptor (Homo sapiens) (UniProt P06401); assay: qHTS assay to identify small molecule antagonists of the progesterone receptor (PR) signaling pathway (AID 1346795; active = well fitted inhibition curve with a large enough effect in the signal ratio in the repeat runs, not every such curve was filed as active; the % refers to the signal ratio)
# Summary of the method: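 Screening used a GripTite HEK293T line with PR-responsive UAS-beta-lactamase. Cells were challenged with compound in the presence of 1 nM R5020 final for 16 hr at 37C; B/G FRET substrate, 2 hr room temperature, fluorescence.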
# [14] = qHTS assay to identify small molecule antagonists of the progesterone receptor (PR) signaling pathway - cell viability counter screen (AID 1346798; active = well fitted curve in the direction sought with a large enough effect in the repeat runs; an effect the other way counts as inactive or inconclusive; also: series mostly up to about 92 µM; nearly all actives have a fitted effect of over 50% in size)
# Summary of the method: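 Measures cytotoxicity in parallel with the PR antagonist reporter read: HEK293T PR-UAS-bla cells get compound and R5020 for 16 hr, and remaining viable cells are quantified by CellTiter-Glo luminescence.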
# [15] = qHTS assay to identify small molecule agonists of the progesterone receptor (PR) signaling pathway - cell viability counter screen (AID 1346799); also: nearly all actives have a fitted effect of over 45% in size
# Summary of the method: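 Using the same plates as the PR reporter screen, HEK293T PR-UAS-bla cells received compounds for 16 hr at 37C and were then lysed with CellTiter-Glo; luminescence was read 30 min later at room temperature.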
# [16] = qHTS assay to identify small molecule antagonists of the TGF-beta/Smad signaling pathway - cell viability counter screen (AID 1346824; active = well fitted curve in the direction sought with a large enough effect in the repeat runs; an effect the other way counts as inactive or inconclusive; also: nearly all actives have a fitted effect of over 50% in size)
# Summary of the method: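 Cytotoxicity counter-screen run in the same wells as the beta-lactamase Smad reporter read: CellTiter-Glo luminescence after 30 min at room temperature. HEK 293T SBE-bla cells had 5 hr compound exposure at 37 C with TGF-beta1 (0.25 ng/mL stock).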
# [17] = qHTS assay to identify small molecule agonists of the TGF-beta/Smad signaling pathway - cell viability counter screen (AID 1346829; active = well fitted curve in the direction sought with a large enough effect in the repeat runs; an effect the other way counts as inactive or inconclusive; also: top concentration of the series differs between compounds; nearly all actives have a fitted effect of over 45% in size)
# Summary of the method: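 HEK 293T SBE-bla line, 5 hr compound exposure at 37 C, multiplexed CellTiter-Glo viability read by luminescence.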
# [18] = qHTS assay to identify small molecule agonists of the TGF-beta/Smad signaling pathway (AID 1346859; active = well fitted activation curve with a large enough effect in the signal ratio in the repeat runs, not every such curve was filed as active; the % refers to the signal ratio; also: series mostly up to about 77 µM)
# Summary of the method: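 Beta-lactamase reporter activity downstream of Smad binding elements was measured in stably transfected HEK 293T cells; compounds were incubated for 5 hr, substrate for 2 hr at room temperature.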
# [19] = biological target: Androgen receptor (Homo sapiens) (UniProt P10275); assay: qHTS assay to identify small molecule agonists of the androgen receptor (AR) signaling pathway in the presence of an antagonist (AID 1259381); also: nearly all actives have a fitted effect of over 15% in size
# Summary of the method: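 Agonist-mode confirmation screen: human MDA-kb2 cells stably expressing luciferase under an MMTV promoter bearing AR and GR response elements, co-treated with 3.0uM nilutamide (final). Luminescence measured after 16hr compound incubation.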
# [20] = biological target: Thyrotropin-releasing hormone receptor (Homo sapiens) (UniProt P34981); assay: qHTS assay to identify small molecule antagonists of the thyrotropin-releasing hormone receptor (TRHR) signaling pathway (AID 1346877; active = well fitted inhibition curve with a large enough effect in the repeat runs, not every such curve was filed as active; also: series mostly up to about 51 µM)
# Summary of the method: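 Antagonism is measured as suppression of the calcium response to 1 nM TRH in TRHR-HEK293 cells that have been dye-loaded for 2 h at 37 °C after overnight plating. Each compound is tested at 15 concentrations in triplicate.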
# Sequence of Thyrotropin-releasing hormone receptor (Homo sapiens) (P34981 whole entry, looked up): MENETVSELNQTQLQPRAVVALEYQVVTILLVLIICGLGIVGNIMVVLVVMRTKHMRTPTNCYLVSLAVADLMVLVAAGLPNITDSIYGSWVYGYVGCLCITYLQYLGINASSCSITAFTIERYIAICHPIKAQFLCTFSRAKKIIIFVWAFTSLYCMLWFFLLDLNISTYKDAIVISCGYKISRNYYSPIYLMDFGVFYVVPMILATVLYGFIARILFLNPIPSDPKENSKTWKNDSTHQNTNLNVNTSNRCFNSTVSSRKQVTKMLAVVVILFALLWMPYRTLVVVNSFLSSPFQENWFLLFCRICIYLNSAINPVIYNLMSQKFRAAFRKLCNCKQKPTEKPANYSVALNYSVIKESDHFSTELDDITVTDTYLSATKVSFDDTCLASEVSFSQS
# Sequence of Estrogen receptor beta (Homo sapiens) (Q92731 whole entry, looked up): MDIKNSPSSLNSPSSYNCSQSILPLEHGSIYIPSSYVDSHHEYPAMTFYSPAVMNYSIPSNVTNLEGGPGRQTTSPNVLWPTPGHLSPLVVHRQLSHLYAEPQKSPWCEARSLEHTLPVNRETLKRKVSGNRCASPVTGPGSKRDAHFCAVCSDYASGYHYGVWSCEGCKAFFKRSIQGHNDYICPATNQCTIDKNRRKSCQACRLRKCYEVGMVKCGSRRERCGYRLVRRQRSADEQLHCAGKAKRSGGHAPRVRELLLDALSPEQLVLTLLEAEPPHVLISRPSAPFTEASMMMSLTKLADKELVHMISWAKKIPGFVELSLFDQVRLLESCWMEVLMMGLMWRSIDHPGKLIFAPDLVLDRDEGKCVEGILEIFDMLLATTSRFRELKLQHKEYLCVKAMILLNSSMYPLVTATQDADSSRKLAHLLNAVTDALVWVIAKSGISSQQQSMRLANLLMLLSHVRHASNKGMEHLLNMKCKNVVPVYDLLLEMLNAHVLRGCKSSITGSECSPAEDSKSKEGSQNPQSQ
# Sequence of Androgen receptor (Homo sapiens) (P10275 whole entry, looked up): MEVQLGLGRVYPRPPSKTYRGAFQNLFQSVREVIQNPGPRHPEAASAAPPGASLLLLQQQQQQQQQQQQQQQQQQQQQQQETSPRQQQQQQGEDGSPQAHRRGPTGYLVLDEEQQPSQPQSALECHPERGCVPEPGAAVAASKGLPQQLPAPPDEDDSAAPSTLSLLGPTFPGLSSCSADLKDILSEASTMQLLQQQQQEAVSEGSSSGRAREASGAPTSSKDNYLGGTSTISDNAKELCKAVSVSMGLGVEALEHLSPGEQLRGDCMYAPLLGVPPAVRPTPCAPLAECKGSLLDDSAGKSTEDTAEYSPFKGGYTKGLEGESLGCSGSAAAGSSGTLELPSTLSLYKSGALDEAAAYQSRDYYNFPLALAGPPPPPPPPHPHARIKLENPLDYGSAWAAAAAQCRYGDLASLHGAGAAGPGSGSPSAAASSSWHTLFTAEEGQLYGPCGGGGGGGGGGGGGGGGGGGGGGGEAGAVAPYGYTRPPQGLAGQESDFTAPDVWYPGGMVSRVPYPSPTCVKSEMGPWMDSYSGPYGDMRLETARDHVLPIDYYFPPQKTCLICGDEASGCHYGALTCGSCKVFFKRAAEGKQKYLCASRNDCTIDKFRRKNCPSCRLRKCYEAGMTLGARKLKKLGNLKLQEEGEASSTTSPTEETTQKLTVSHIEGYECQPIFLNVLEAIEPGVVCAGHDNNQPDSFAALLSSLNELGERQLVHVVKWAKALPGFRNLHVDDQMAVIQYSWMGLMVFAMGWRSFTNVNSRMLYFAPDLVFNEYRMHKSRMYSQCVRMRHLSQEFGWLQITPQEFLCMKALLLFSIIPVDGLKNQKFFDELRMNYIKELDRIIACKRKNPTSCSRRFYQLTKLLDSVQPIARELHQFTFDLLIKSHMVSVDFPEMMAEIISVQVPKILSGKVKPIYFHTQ
# Sequence of Progesterone receptor (Homo sapiens) (P06401 whole entry, looked up): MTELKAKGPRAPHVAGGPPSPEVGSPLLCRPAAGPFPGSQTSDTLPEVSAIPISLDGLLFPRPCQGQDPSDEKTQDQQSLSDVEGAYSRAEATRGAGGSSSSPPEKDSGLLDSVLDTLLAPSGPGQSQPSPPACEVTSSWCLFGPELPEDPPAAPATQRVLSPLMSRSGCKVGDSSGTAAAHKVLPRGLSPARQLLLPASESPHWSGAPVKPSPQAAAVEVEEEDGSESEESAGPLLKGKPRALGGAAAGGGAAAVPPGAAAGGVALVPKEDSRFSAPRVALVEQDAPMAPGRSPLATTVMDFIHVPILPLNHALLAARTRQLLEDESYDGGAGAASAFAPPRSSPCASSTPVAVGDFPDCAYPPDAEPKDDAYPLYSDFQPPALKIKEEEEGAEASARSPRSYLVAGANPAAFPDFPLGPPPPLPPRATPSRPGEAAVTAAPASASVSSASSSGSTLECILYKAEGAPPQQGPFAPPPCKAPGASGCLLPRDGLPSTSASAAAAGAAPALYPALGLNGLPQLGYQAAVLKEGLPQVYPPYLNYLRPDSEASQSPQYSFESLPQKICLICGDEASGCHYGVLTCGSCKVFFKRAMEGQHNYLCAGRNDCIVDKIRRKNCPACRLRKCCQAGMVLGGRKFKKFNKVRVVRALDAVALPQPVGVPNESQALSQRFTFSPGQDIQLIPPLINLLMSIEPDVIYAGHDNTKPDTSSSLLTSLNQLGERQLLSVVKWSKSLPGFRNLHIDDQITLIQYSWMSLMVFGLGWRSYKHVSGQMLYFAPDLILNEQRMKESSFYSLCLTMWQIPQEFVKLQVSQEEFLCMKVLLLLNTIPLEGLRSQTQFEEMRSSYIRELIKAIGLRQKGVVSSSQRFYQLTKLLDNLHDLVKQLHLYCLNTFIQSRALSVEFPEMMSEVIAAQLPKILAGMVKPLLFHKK
# Sequence of Thyrotropin receptor (Homo sapiens) (P16473 whole entry, looked up): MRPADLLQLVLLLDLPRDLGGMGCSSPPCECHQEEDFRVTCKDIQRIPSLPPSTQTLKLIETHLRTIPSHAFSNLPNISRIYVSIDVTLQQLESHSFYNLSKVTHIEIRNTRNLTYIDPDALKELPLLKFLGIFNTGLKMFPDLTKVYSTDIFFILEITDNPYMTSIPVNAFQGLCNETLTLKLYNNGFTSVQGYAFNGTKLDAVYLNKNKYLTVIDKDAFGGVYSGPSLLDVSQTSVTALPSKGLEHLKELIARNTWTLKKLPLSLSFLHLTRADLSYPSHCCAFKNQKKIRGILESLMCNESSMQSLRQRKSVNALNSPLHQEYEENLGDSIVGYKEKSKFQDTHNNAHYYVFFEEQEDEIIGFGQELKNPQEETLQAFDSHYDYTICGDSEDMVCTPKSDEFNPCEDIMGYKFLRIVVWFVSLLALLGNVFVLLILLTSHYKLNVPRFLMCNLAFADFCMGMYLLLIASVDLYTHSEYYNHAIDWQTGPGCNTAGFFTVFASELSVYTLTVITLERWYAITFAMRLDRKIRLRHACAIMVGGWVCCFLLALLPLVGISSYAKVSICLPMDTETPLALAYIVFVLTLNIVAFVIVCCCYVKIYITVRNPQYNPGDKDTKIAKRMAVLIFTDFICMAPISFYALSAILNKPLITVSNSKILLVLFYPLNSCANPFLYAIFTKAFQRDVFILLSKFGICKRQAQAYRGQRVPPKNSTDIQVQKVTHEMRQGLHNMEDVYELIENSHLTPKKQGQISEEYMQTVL
# Sequence of Estrogen receptor (Homo sapiens) (P03372 whole entry, looked up): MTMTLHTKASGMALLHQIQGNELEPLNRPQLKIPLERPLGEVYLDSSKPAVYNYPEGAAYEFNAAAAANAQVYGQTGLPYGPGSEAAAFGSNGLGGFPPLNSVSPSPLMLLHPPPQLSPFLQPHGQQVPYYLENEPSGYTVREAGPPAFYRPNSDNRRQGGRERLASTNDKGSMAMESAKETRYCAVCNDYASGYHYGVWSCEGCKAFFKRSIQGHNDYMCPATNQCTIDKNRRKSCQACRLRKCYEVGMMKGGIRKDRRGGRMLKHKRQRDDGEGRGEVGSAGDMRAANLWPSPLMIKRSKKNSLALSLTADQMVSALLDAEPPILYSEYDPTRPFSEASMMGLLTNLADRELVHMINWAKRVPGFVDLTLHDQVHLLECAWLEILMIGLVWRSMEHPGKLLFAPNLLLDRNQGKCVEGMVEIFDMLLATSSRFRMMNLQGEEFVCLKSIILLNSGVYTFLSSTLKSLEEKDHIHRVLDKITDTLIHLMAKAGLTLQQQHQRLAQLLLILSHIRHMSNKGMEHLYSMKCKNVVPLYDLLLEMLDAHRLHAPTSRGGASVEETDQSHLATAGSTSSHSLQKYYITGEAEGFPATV
SMILES,outcome [1],Potency [2],Potency [3],Potency [4],Potency [5],Potency [6],outcome [7],Potency [8],outcome [9],outcome [10],Potency [11],Potency [12],Potency [13],outcome [14],outcome [15],outcome [16],outcome [17],outcome [18],Potency [19],outcome [20]
O=[N+]([O-])c1ccc2nc[nH]c2c1,inactive,inactive,inactive,inactive,inactive,inactive,inactive,inactive,inactive,inactive,inactive,inactive,inactive,inactive,inactive,inactive,inactive,inactive,,
CCCCCC(=O)O,inactive,inactive,inactive,inactive,inactive,inactive,inactive,inactive,inactive,inactive,inactive,inactive,inactive,inactive,inactive,inactive,inactive,inactive,inactive,inactive
CSc1ccc(Cl)cc1,inactive,inactive,inactive,inactive,inactive,inactive,inactive,inactive,inactive,inactive,inactive,inactive,inactive,inactive,inactive,inactive,inactive,inactive,inactive,inactive
O=C(O)c1ccc(S(=O)(=O)N(Cl)Cl)cc1,inactive,inactive,inactive,inactive,inactive,inactive,inactive,inactive,,inactive,inactive,inactive,inactive,inactive,inactive,,inactive,inactive,,
CC(C)(C)c1cc(Cc2cc(C(C)(C)C)c(O)c(C(C)(C)C)c2)cc(C(C)(C)C)c1O,inactive,inactive,inactive,inactive,inactive,inactive,inactive,inactive,,inactive,inactive,inactive,inactive,inactive,inactive,,inactive,inactive,,
Cc1ccc([N+](=O)[O-])cc1S(=O)(=O)O,inactive,inactive,inactive,inactive,inactive,inactive,inactive,inactive,,inactive,inactive,inactive,inactive,inactive,inactive,,inactive,inactive,inactive,
CC(C)CC(=O)CC(C)CC(C)C (configuration not stated),inactive,inactive,inactive,inactive,inactive,inactive,inactive,,inactive,inactive,inactive,inactive,inactive,inactive,inactive,,inactive,inactive,inactive,inactive
CC(CCO)CC(C)(C)C (configuration not stated),inactive,inactive,inactive,inactive,inactive,inactive,inactive,inactive,inactive,inactive,inactive,inactive,inactive,,inactive,inactive,inactive,inactive,inactive,
CC(=O)OCc1ccco1,inactive,1.53 µM (active) and inactive,inactive,inactive,inactive,inactive,inactive,inactive,inactive,inactive,inactive,inactive,inactive,inactive,inactive,,inactive,inactive,,
NCCN1CCNCC1,inactive,inactive,inactive,inactive,inactive,inactive,inactive,inactive,,inactive,inactive,inactive,inactive,inactive,inactive,inactive,inactive,inactive,,
CCCCCCCCCCCCCCCCO,inactive,inactive,inactive,inactive,inactive,inactive,inactive,inactive,inactive,inactive,inactive,inactive,inactive,,inactive,,inactive,inactive,,
CCCCC(C=O)CC (configuration not stated),inactive,inactive,inactive,inactive,inactive,inactive,inactive,inactive,,inactive,inactive,inactive,inactive,inactive,inactive,inactive,inactive,inactive,,inactive
CCCCCCCO,inactive,inactive,inactive,inactive,inactive,inactive,inactive,inactive,inactive,inactive,inactive,inactive,inactive,,inactive,,inactive,inactive,,
C[Si]1(C)O[Si](C)(C)O[Si](C)(C)O[Si](C)(C)O1,inactive,inactive,inactive,inactive,inactive,inactive,inactive,inactive,,inactive,inactive,inactive,inactive,,inactive,,inactive,inactive,,
CC(=O)CC(C)(C)O,inactive,inactive,inactive,inactive,inactive,inactive,inactive,inactive,,inactive,inactive,inactive,inactive,inactive,inactive,inactive,inactive,inactive,inactive,
CC(=O)OCCOC(C)=O,inactive,inactive,inactive,inactive,inactive,inactive,inactive,inactive,,inactive,inactive,inactive,inactive,,inactive,inactive,inactive,inactive,,inactive

# Source: PubChem BioAssay (Tox21)
